According to PMC8222333, “AsCas12a ultra nuclease facilitates the rapid generation of therapeutic cell medicines”:

B1: TTTT (dsDNA)
DNA 1: GCTATCTAGTGCTCAGTACGCACTGTTTTAGGAAACTTCTGGCAGGACCAGGTCATGAGATCGGAAGAGCACACGTCTGAACTCCAGTCA
DNA 2: TGACTGGAGTTCAGACGTGTGCTCTTCCGATCTCATGACCTGGTCCTGCCAGAAGTTTCCTAAAACAGTGCGTACTGAGCACTAGATAGC
RNA: AAUUUCUACUCUUGUAGAUAGGAAACUUCUGGCAGGACC
B2: ATTA (dsDNA)
DNA 1: GCTATCTAGTGCTCAGTACGCACTGATTAAGGAAACTTCTGGCAGGACCAGGTCATGAGATCGGAAGAGCACACGTCTGAACTCCAGTCA
DNA 2: TGACTGGAGTTCAGACGTGTGCTCTTCCGATCTCATGACCTGGTCCTGCCAGAAGTTTCCTTAATCAGTGCGTACTGAGCACTAGATAGC
RNA: AAUUUCUACUCUUGUAGAUAGGAAACUUCUGGCAGGACC
B3: AATA (dsDNA)
DNA 1: GCTATCTAGTGCTCAGTACGCACTGAATAAGGAAACTTCTGGCAGGACCAGGTCATGAGATCGGAAGAGCACACGTCTGAACTCCAGTCA
DNA 2: TGACTGGAGTTCAGACGTGTGCTCTTCCGATCTCATGACCTGGTCCTGCCAGAAGTTTCCTTATTCAGTGCGTACTGAGCACTAGATAGC
RNA: AAUUUCUACUCUUGUAGAUAGGAAACUUCUGGCAGGACC
B4: AATT (dsDNA)
DNA 1: GCTATCTAGTGCTCAGTACGCACTGAATTAGGAAACTTCTGGCAGGACCAGGTCATGAGATCGGAAGAGCACACGTCTGAACTCCAGTCA
DNA 2: TGACTGGAGTTCAGACGTGTGCTCTTCCGATCTCATGACCTGGTCCTGCCAGAAGTTTCCTAATTCAGTGCGTACTGAGCACTAGATAGC
RNA: AAUUUCUACUCUUGUAGAUAGGAAACUUCUGGCAGGACC
B5: ACTT (dsDNA)
DNA 1: GCTATCTAGTGCTCAGTACGCACTGACTTAGGAAACTTCTGGCAGGACCAGGTCATGAGATCGGAAGAGCACACGTCTGAACTCCAGTCA
DNA 2: TGACTGGAGTTCAGACGTGTGCTCTTCCGATCTCATGACCTGGTCCTGCCAGAAGTTTCCTAAGTCAGTGCGTACTGAGCACTAGATAGC
RNA: AAUUUCUACUCUUGUAGAUAGGAAACUUCUGGCAGGACC
B6: ATTT (dsDNA)
DNA 1: GCTATCTAGTGCTCAGTACGCACTGATTTAGGAAACTTCTGGCAGGACCAGGTCATGAGATCGGAAGAGCACACGTCTGAACTCCAGTCA
DNA 2: TGACTGGAGTTCAGACGTGTGCTCTTCCGATCTCATGACCTGGTCCTGCCAGAAGTTTCCTAAATCAGTGCGTACTGAGCACTAGATAGC
RNA: AAUUUCUACUCUUGUAGAUAGGAAACUUCUGGCAGGACC
B7: AGAA (dsDNA)
DNA 1: GCTATCTAGTGCTCAGTACGCACTGAGAAAGGAAACTTCTGGCAGGACCAGGTCATGAGATCGGAAGAGCACACGTCTGAACTCCAGTCA
DNA 2: TGACTGGAGTTCAGACGTGTGCTCTTCCGATCTCATGACCTGGTCCTGCCAGAAGTTTCCTTTCTCAGTGCGTACTGAGCACTAGATAGC
RNA: AAUUUCUACUCUUGUAGAUAGGAAACUUCUGGCAGGACC

The binders below were run against dAsCas12a WT (Acidaminococcus sp., UniProt U2UMQ6 1-1307, D908A;E993A;D1235A) (assay: Spec-seq (native PAGE EMSA with sequencing of bound and unbound); 25 mM Tris-HCl pH 7.4, 150 mM KCl, 5 mM MgCl2, 10% glycerol, 1 mM DTT, 40 ng/uL salmon sperm DNA; 400 nM Cas12a, 480 nM crRNA, 50 nM library, 37 C 1 h; native P; high values mean tight binding). Details: not given.
B1 showed a binding signal of -5.51 lnKA. B2 was tested, and the binding signal was -6.74 lnKA. Binder B6 has a binding signal of -8.27 lnKA.

The binders below were run against dAsCas12a Ultra (Acidaminococcus sp., UniProt U2UMQ6 1-1307, M537R;F870L;D908A;E993A;D1235A) (assay: Spec-seq (native PAGE EMSA with sequencing of bound and unbound); 25 mM Tris-HCl pH 7.4, 150 mM KCl, 5 mM MgCl2, 10% glycerol, 1 mM DTT, 40 ng/uL salmon sperm DNA; 400 nM Cas12a, 480 nM crRNA, 50 nM library, 37 C 1 h; native PAGE at room temperature; high values mean tight binding). Details: protein: recombinant.
In the case of B1, the binding signal is reported as -3.17 lnKA. Binder B2 has a binding signal of -4.56 lnKA. B3 was tested, and the binding signal was -8.32 lnKA. B4 was tested, and the binding signal was -8.59 lnKA. Binder B5 has a binding signal of -8.57 lnKA. B6 was tested, and the binding signal was -7.31 lnKA. With B7 the binding signal was -8.87 lnKA.

These binders were tested against dAsCas12a E174R (Acidaminococcus sp., UniProt U2UMQ6 1-1307, E174R;D908A;E993A;D1235A) in the same assay as above. Details: protein: recombinant.
With B1 the binding signal was -2.29 lnKA. B2 was tested, and the binding signal was -2.6 lnKA. Work on B3 yielded a binding signal of -7.04 lnKA. In the case of B4, the binding signal is reported as -8.34 lnKA. B5 showed a binding signal of -8.23 lnKA. For B6, the binding signal was -6.8 lnKA. B7 showed a binding signal of -8.92 lnKA.

What follows are binders tested against dAsCas12a S542R (Acidaminococcus sp., UniProt U2UMQ6 1-1307, S542R;D908A;E993A;D1235A) in the same assay as above. Details: protein: recombinant.
With B1 the binding signal was -2.76 lnKA. With B2 the binding signal was -4.16 lnKA. Binder B3 has a binding signal of -8.13 lnKA. B4 showed a binding signal of -8.01 lnKA. Work on B5 yielded a binding signal of -7.91 lnKA. With B6 the binding signal was -7.13 lnKA. B7 was tested, and the binding signal was -8.59 lnKA.

These binders were tested against dAsCas12a K548R (Acidaminococcus sp., UniProt U2UMQ6 1-1307, K548R;D908A;E993A;D1235A) in the same assay as above. Details: protein: recombinant.
In the case of B1, the binding signal is reported as -4.73 lnKA. B2 gave a binding signal of -5.45 lnKA. B6 gave a binding signal of -8.23 lnKA.

These binders were tested against d-enCas12a (Acidaminococcus sp., UniProt U2UMQ6 1-1307, E174R;S542R;K548R;D908A;E993A;D1235A) in the same assay as above. Details: protein: recombinant.
For B1, the binding signal was -0.44 lnKA. In the case of B2, the binding signal is reported as -0.456 lnKA. B3 gave a binding signal of -2.24 lnKA. Work on B4 yielded a binding signal of -5.1 lnKA. With B5 the binding signal was -5.7 lnKA. B6 was tested, and the binding signal was -2.42 lnKA. B7 gave a binding signal of -5.61 lnKA.

Each binder was assayed against d-enCas12a-Ultra (Acidaminococcus sp., UniProt U2UMQ6 1-1307, E174R;S542R;K548R;M537R;F870L;D908A;E993A;D1235A) in the same assay as above. Details: protein: recombinant.
With B1 the binding signal was -0.171 lnKA. B2 showed a binding signal of -0.172 lnKA. B3 was tested, and the binding signal was -0.762 lnKA. Binder B4 has a binding signal of -2.64 lnKA. B5 gave a binding signal of -3.19 lnKA. For B6, the binding signal was -0.548 lnKA. For B7, the binding signal was -3.36 lnKA.
